Here are results for eight molecules from PubChem BioAssay (NCI).

Among the test systems are NCI-H23 lung; NCI-H226 lung; NCI-H322M lung; HOP-62 NSCLC; NCI-H460 lung; HOP-92 NSCLC; NCI-H522 lung; A549/ATCC NSCLC; 786-0 renal; COLO 205 colon; DU-145 prostate; K-562 leukemia; MALME-3M melanoma; MDA-MB-231 breast; RXF 393 renal; SF-268 CNS; SF-295 CNS; SF-539 CNS; UACC-257 melanoma; M14 melanoma.
Experiment in all cases: NCI-60 one-dose screen, 48 h (100 = growth as untreated, 0 = no growth, -100 = all killed)
Holding throughout (conditions): 10 µM

Compounds without any hit were thinned out: in the full panel of roughly 83,000, 20% have a hit.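 Compound tested at a single concentration for 48 hours in 96-well plates; a percent growth value below 10 was scored as active.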 Unmarked numbers belong to inactive results. The source made the active and inactive calls.

Take `CN(C)c1ccc2c(c1)OC(N)=C(C#N)C2c1ccc2c(c1)CCO2` (stereo not given): the growth was 35.5% in the assay on NCI-H23 lung; 48.9% in the assay with NCI-H226 lung; 51.4% in the assay with NCI-H322M lung; 36.3% with HOP-62 NSCLC; 9.76% (active) with NCI-H460 lung; 58.8% in the assay with HOP-92 NSCLC. Besides, the growth was -6.52% (active) with NCI-H522 lung; 21.9% in the assay with A549/ATCC NSCLC; 34.8% in the assay with 786-0 renal; -26% (active) in the assay with COLO 205 colon; 26.7% in the assay with DU-145 prostate; 17% with K-562 leukemia. Also, the growth is 87.5% in the assay on MALME-3M melanoma; 21.7% in the assay on MDA-MB-231 breast; 23.5% with RXF 393 renal; 47.7% in the assay with SF-268 CNS; -3.28% (active) with SF-295 CNS; -0.663% (active) with SF-539 CNS. Moreover, the growth with UACC-257 melanoma was 58%; in the assay with M14 melanoma, 10%.
Regarding `COc1cccc2c1O/C(=C\c1ncc([N+](=O)[O-])n1C)C2=O`, the growth was -20.4% (active) with NCI-H23 lung; -16.4% (active) in the assay with NCI-H226 lung; 23.9% in the assay with NCI-H322M lung; -28.5% (active) in the assay on HOP-62 NSCLC; -34.1% (active) in the assay on NCI-H460 lung; -36.8% (active) with HOP-92 NSCLC. The growth was -56.8% (active) with NCI-H522 lung; -23.8% (active) with A549/ATCC NSCLC; -28.7% (active) in the assay on 786-0 renal; -57.8% (active) in the assay with COLO 205 colon; -11.9% (active) in the assay with DU-145 prostate; 0.449% (active) in the assay with K-562 leukemia. For the same molecule, the growth was -53% (active) with MALME-3M melanoma; -19.6% (active) in the assay on MDA-MB-231 breast; -66.2% (active) in the assay with RXF 393 renal; -31.3% (active) with SF-268 CNS; -10.4% (active) in the assay with SF-295 CNS; -53% (active) in the assay with SF-539 CNS. In addition, the growth in the assay on UACC-257 melanoma was -50.5% (active); in the assay with M14 melanoma, -61.8% (active).
As for `Cc1ccc(-c2cc(-c3cccc(Nc4ccnc5cc(Cl)ccc45)c3)nc3nc(N)[nH]c(=O)c23)cc1`, the growth with NCI-H23 lung is 100%; in the assay on NCI-H226 lung it was 96.6%; with NCI-H322M lung it was 91.3%; with HOP-62 NSCLC, 113%; in the assay with NCI-H460 lung it was 110%; in the assay with HOP-92 NSCLC, 14.6%. Moreover, the growth in the assay on NCI-H522 lung is 21%; in the assay with A549/ATCC NSCLC, 102%; in the assay with 786-0 renal, 94.9%; in the assay on COLO 205 colon it was 125%; with DU-145 prostate, 105%; in the assay with K-562 leukemia it was 28.1%. The growth is 108% with MALME-3M melanoma; 103% in the assay on MDA-MB-231 breast; 90.9% with RXF 393 renal; 91.2% in the assay on SF-268 CNS; 102% in the assay with SF-295 CNS; 97.5% with SF-539 CNS. Also, the figures for the growth with UACC-257 melanoma and in the assay on M14 melanoma were 102% and 106%, respectively.
Regarding `CC(C)C[C@H](NC(=O)Cn1ccc(Nc2ccccc2)cc1=O)B(O)O`, the growth was 44.1% in the assay with NCI-H23 lung; -71.1% (active) with NCI-H226 lung; 91.5% in the assay with NCI-H322M lung; 49.5% in the assay with HOP-62 NSCLC; 77.3% in the assay on NCI-H460 lung; 1.31% (active) in the assay on HOP-92 NSCLC. In addition, the growth was -24% (active) in the assay with NCI-H522 lung; 71.4% in the assay with A549/ATCC NSCLC; 33.1% in the assay on 786-0 renal; 40.8% with COLO 205 colon; 38.9% with DU-145 prostate; 39.1% with K-562 leukemia. Further, the growth was -11.7% (active) in the assay with MALME-3M melanoma; 48.9% with MDA-MB-231 breast; -16.7% (active) in the assay on RXF 393 renal; 34.2% with SF-268 CNS; 37.8% in the assay on SF-295 CNS; -57.7% (active) in the assay with SF-539 CNS. The growth with UACC-257 melanoma was 7.65% (active); with M14 melanoma, 31.8%.
Take `CCOC(=O)c1ccc(NC(=O)Nc2nncs2)cc1`: the growth in the assay with NCI-H23 lung was 21.9%; in the assay with NCI-H226 lung, -21.3% (active); in the assay with NCI-H322M lung, 43.2%; in the assay on HOP-62 NSCLC, 26.4%; in the assay on NCI-H460 lung, 7.58% (active); in the assay on HOP-92 NSCLC it was 58.2%. Further, the growth was 7.15% (active) in the assay on NCI-H522 lung; 19.4% with A549/ATCC NSCLC; 35.4% with 786-0 renal; -25.9% (active) in the assay on COLO 205 colon; -18% (active) in the assay with DU-145 prostate; 7.79% (active) with K-562 leukemia. In addition, the growth with MALME-3M melanoma was 22.2%; with MDA-MB-231 breast, 14.8%; in the assay on RXF 393 renal, -15.2% (active); in the assay on SF-268 CNS it was 29.3%; in the assay on SF-295 CNS it was -39.9% (active); with SF-539 CNS, 14.6%. Also, the growth with UACC-257 melanoma is 67.9%; in the assay with M14 melanoma, 4.02% (active).
For the molecule `CCCCCCOc1ccc(/C=C/C(=O)c2ccc(B(O)O)cc2)cc1`, the growth in the assay with NCI-H23 lung is 76.2%; in the assay with NCI-H226 lung it was 75.6%; in the assay with NCI-H322M lung it was 85.9%; with HOP-62 NSCLC, 89.8%; in the assay with NCI-H460 lung, 91.7%; with HOP-92 NSCLC, 5.7% (active). For the same molecule, the growth in the assay with NCI-H522 lung was 66.1%; in the assay with A549/ATCC NSCLC, 75.7%; in the assay with 786-0 renal, 73%; with COLO 205 colon it was 103%; in the assay on DU-145 prostate, 88.5%; in the assay with K-562 leukemia it was 82.5%. For the same molecule, the growth is 86.8% in the assay with MALME-3M melanoma; 73.8% with MDA-MB-231 breast; 74.2% with RXF 393 renal; 76.1% with SF-268 CNS; 111% in the assay on SF-295 CNS; 79.1% in the assay with SF-539 CNS. In addition, the values for the growth in the assay with UACC-257 melanoma and in the assay on M14 melanoma were 83.4% and 80.8%, respectively.
Take `COC(=O)c1c(C)nc(Nc2nc3ccccc3s2)nc1-c1ccc(Cl)cc1Cl`: the growth in the assay with NCI-H23 lung was 103%; in the assay on NCI-H226 lung it was 102%; in the assay on NCI-H322M lung, 106%; in the assay on HOP-62 NSCLC, 97%; in the assay with NCI-H460 lung, 106%; in the assay on HOP-92 NSCLC it was 107%. Besides, the growth with NCI-H522 lung is 96.1%; in the assay with A549/ATCC NSCLC, 107%; with 786-0 renal it was 104%; with COLO 205 colon, 110%; in the assay with DU-145 prostate it was 113%; in the assay on K-562 leukemia, 91.2%. In addition, the growth with MALME-3M melanoma was 97.1%; in the assay with MDA-MB-231 breast, 99.1%; with RXF 393 renal it was 107%; in the assay on SF-268 CNS it was 101%; in the assay with SF-295 CNS, 93.3%; with SF-539 CNS it was 103%. The growth in the assay with UACC-257 melanoma was 111%; in the assay with M14 melanoma, 101%.
Take `COCCNCC(O)Cn1c2ccc(Cl)cc2c2cc(Cl)ccc21` (stereo not given): the growth with NCI-H23 lung is -36.8% (active); with NCI-H226 lung, 43.1%; in the assay with NCI-H322M lung, -20.1% (active); with HOP-62 NSCLC it was 17%; in the assay with NCI-H460 lung, 5.55% (active); in the assay on HOP-92 NSCLC it was 135%. Further, the growth with NCI-H522 lung is -62.8% (active); in the assay on A549/ATCC NSCLC, -10.2% (active); in the assay with 786-0 renal, 21.9%; in the assay with COLO 205 colon it was -67.9% (active); in the assay with DU-145 prostate it was 7.48% (active); in the assay on K-562 leukemia it was -17.1% (active). Besides, the growth was -86.3% (active) in the assay on MALME-3M melanoma; -33.1% (active) with MDA-MB-231 breast; 3.52% (active) with RXF 393 renal; 7.96% (active) in the assay on SF-268 CNS; -6.61% (active) in the assay with SF-295 CNS; -85% (active) in the assay on SF-539 CNS. Besides, the growth in the assay on UACC-257 melanoma is -81% (active); with M14 melanoma it was -87.4% (active).
